In PubChem BioAssay (Tox21):
Records with an inconclusive call do not appear. Activity calls are given as the source filed them. Unless noted, calls come from the whole dose curve; as a rule, active = well fitted curve in the direction sought with a large enough effect in the repeat runs; inconclusive = weak or mixed curves; inactive = no such curve, though single readings can be large; an effect the other way counts as inactive or inconclusive.

Columns and labels:
[1] = qHTS assay to identify small molecule agonists of the peroxisome proliferator-activated receptor delta (PPARd) signaling pathway - cell viability counter screen (AID 743211); details: PPARd-bla HEK293H viability, CellTiter-Glo luminescence, 17 h; series mostly up to 62.6 µM; note: nearly all actives have a fitted effect of over 55% in size
In short: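 HEK293H PPARd-bla, 3000 cells/well; 5 h preincubation 37C/5% CO2; cpd in DMSO, 17 h 37C; B/G FRET substrate 2 h RT; CellTiter-Glo 30 min RT, luminescence.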

[2] = molecular target: Peroxisome proliferator-activated receptor delta (Homo sapiens) (UniProt Q03181); experiment: qHTS assay to identify small molecule agonists of the peroxisome proliferator-activated receptor delta (PPARd) signaling pathway (AID 743212; calls by dose curve); details: HEK293H PPARd-UAS-bla, beta-lactamase FRET ratio, 17 h; series mostly up to 62.6 µM
In short: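 Beta-lactamase reporter readout: a ratiometric FRET signal from the LiveBLAzer substrate after 2 h at room temperature. Compound exposure at 37 °C in PPARδ-bla HEK293H cells driven by an upstream activator sequence.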

[3] = qHTS assay to identify small molecule antagonists of the peroxisome proliferator-activated receptor delta (PPARd) signaling pathway - cell viability counter screen (AID 743213); details: PPARd-bla HEK293H viability, CellTiter-Glo luminescence, 17 h; series mostly up to 62 µM; note: nearly all actives have a fitted effect of over 50% in size
In short: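 Same-well viability: cells pre-incubated 5 h, dosed with compound plus 300 nM L165041, kept 17 h at 37 C, FRET substrate 2 h RT, then CellTiter-Glo 30 min RT and luminescence.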

[4] = molecular target: Peroxisome proliferator-activated receptor delta (Homo sapiens) (UniProt Q03181); experiment: qHTS assay to identify small molecule antagonists of the peroxisome proliferator-activated receptor delta (PPARd) signaling pathway (AID 743215; active = well fitted inhibition curve with a large enough effect in the signal ratio in the repeat runs, not every such curve was filed as active; the % refers to the signal ratio;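 note: cells stimulated with agonist L165041 at 300 nM final during compound exposure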); details: HEK293H PPARd-UAS-bla, beta-lactamase FRET ratio, antagonist, 17 h; series mostly up to 62 µM
In short: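 HEK293H GeneBLAzer PPARd UAS-bla reporter cells; cpd + L165041 300 nM final, 17 h 37 C; LiveBLAzer B/G FRET substrate 2 h RT; fluorescence intensity read-out. Antagonist mode.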

[5] = molecular target: Vitamin D3 receptor (Homo sapiens) (UniProt P11473); experiment: qHTS assay to identify small molecule agonists of the vitamin D receptor (VDR) signaling pathway (AID 743222; calls by dose curve); details: HEK293T VDR-UAS-bla, beta-lactamase FRET ratio, 16 h; series mostly up to 63.5 µM
In short: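 Beta-lactamase reporter readout (LiveBLAzer B/G FRET, 2 h RT) in VDR-bla cells after 16 h compound treatment at 37C, 5% CO2; cells pre-incubated 4 h before pin transfer of DMSO solutions.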

[6] = molecular target: Vitamin D3 receptor (Homo sapiens) (UniProt P11473); experiment: qHTS assay to identify small molecule antagonists of the vitamin D receptor (VDR) signaling pathway (AID 743223; active = well fitted inhibition curve with a large enough effect in the signal ratio in the repeat runs, not every such curve was filed as active; the % refers to the signal ratio); details: VDR-UAS-bla HEK293T, beta-lactamase FRET ratio, 16 h; series mostly up to 61 µM
In short: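 Antagonist mode uses 1alpha,25-dihydroxyvitamin D3 at 3 nM final as stimulus. VDR-bla cells receive compounds in DMSO, incubate 16 h at 37C, then a beta-lactamase FRET substrate for 2 h at room temperature before fluorescence measurement.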

[7] = molecular target: Bile acid receptor (Homo sapiens) (UniProt Q96RI1); experiment: qHTS assay to identify small molecule antagonists of the farnesoid-X-receptor (FXR) signaling pathway (AID 743217; active = well fitted inhibition curve with a large enough effect in the signal ratio in the repeat runs, not every such curve was filed as active; the % refers to the signal ratio); details: HEK293T FXR-UAS-bla, beta-lactamase ratio, CDCA-stimulated, 16 h; series mostly up to 62.6 µM
In short: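 Read-out: beta-lactamase FRET fluorescence (LiveBLAzer B/G substrate, 2 h, room temperature) in GeneBLAzer FXR-UAS-bla HEK 293T cells. Compounds were co-dosed with 50 uM chenodeoxycholic acid (final) and incubated 16 h at 37 °C.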

[8] = qHTS assay to identify small molecule agonists of the farnesoid-X-receptor (FXR) signaling pathway - cell viability counter screen (AID 743218); details: FXR-bla HEK293T viability, CellTiter-Glo luminescence, 16 h; series mostly up to 62.6 µM; note: nearly all actives have a fitted effect of over 45% in size
In short: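 Luminescence from CellTiter-Glo, read after 30 min at RT, reports viability of GeneBLAzer FXR-UAS-bla HEK 293T cells treated 16 h with compounds in the wells used for the beta-lactamase reporter.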

[9] = molecular target: Bile acid receptor (Homo sapiens) (UniProt Q96RI1); experiment: qHTS assay to identify small molecule agonists of the farnesoid-X-receptor (FXR) signaling pathway (AID 743220; active = well fitted activation curve with a large enough effect in the signal ratio in the repeat runs, not every such curve was filed as active; the % refers to the signal ratio); details: HEK293T FXR-UAS-bla, beta-lactamase FRET ratio, 16 h; series mostly up to 62.6 µM
In short: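 FXR-UAS-bla HEK 293T cells carrying a UAS-driven beta-lactamase reporter were plated for 5 h at 37C/5% CO2, then exposed to DMSO-dissolved Tox21 10K compounds for 16 h at 37C. A LiveBLAzer B/G FRET substrate was loaded for 2 h at room temperature before fluorescence reading.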

[10] = qHTS assay to identify small molecule antagonists of the farnesoid-X-receptor (FXR) signaling pathway - cell viability counter screen (AID 743221; active = well fitted cell-killing curve with a large enough effect in the repeat runs, not every such curve was filed as active; note: nearly all actives have a fitted effect of over 50% in size); details: FXR-bla HEK293T viability, CellTiter-Glo luminescence, 16 h; series mostly up to 62.6 µM
In short: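 Luminescence from CellTiter-Glo measures cytotoxicity in GeneBLAzer FXR-UAS-bla HEK 293T cells. Cells were exposed to compounds with 50 uM chenodeoxycholic acid (final) for 16 h at 37 C, in wells also used for the reporter readout.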

Measured: Potency

Chain of Bile acid receptor (Homo sapiens) (Q96RI1 whole entry, looked up): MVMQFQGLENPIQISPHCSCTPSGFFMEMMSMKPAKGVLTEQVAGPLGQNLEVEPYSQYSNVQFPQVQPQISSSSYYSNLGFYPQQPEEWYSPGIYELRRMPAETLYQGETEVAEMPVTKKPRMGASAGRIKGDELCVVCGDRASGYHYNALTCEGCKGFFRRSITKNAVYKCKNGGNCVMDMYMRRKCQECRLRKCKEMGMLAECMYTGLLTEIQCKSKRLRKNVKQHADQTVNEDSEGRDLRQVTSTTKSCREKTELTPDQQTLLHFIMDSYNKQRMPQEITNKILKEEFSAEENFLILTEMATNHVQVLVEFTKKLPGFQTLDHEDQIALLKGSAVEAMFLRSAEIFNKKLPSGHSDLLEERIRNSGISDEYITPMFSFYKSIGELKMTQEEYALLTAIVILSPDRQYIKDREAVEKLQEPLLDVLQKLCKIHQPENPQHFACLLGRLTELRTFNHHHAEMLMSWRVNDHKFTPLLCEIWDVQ
Chain of Vitamin D3 receptor (Homo sapiens) (P11473 whole entry, looked up): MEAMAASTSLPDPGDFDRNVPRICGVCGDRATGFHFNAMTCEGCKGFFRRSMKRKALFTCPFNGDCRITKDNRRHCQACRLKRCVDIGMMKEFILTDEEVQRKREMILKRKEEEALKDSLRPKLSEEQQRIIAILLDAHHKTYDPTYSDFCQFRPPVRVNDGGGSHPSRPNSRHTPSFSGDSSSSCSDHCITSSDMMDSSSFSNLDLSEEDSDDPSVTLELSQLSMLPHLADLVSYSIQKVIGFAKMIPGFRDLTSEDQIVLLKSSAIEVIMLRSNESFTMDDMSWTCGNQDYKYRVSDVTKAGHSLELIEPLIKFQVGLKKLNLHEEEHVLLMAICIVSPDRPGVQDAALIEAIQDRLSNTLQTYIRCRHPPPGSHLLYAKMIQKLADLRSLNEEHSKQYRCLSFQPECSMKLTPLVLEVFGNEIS
Chain of Peroxisome proliferator-activated receptor delta (Homo sapiens) (Q03181 whole entry, looked up): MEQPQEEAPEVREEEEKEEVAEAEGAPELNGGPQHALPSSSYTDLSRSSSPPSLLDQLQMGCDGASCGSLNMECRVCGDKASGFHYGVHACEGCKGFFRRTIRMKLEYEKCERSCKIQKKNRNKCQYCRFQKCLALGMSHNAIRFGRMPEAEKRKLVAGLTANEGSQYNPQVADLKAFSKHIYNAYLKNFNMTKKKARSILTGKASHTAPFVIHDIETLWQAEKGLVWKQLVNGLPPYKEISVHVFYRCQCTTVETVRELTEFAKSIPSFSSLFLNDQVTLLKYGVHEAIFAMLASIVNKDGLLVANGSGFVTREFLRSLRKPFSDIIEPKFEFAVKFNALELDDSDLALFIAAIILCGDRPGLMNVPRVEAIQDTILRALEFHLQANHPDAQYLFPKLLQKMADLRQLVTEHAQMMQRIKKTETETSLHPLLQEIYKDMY

CCc1cc(Cl)c(OC)c(C(=O)NC[C@@H]2CCCN2CC)c1O
inactive: [1] | [2] | [3] | [4] | [5] | [6]

CC(=O)N[C@@H](CC(C)C)C(=O)O
not listed: [3] | [4]
inactive: all other assays above

O=CCCc1ccccc1
inactive: [1] | [2] | [3] | [8] | [10] | [6]

CCN1CC(CCN2CCOCC2)C(c2ccccc2)(c2ccccc2)C1=O (configuration not stated)
not listed: [4] | [6]
inactive: all other assays above

CCC/C=C/CO
not listed: [4] | [5] | [7]
inactive: all other assays above

C=CC(C)(O)CC/C=C(\C)CCC=C(C)C (configuration not stated)
not listed: [2] | [5] | [6]
inactive: all other assays above

CC(C)C(=O)OC/C=C/c1ccccc1
not listed: [3]
inactive: all other assays above

NCCC(O)(P(=O)(O)O)P(=O)(O)O
not listed: [2] | [5] | [6]
inactive: all other assays above

C/C(=N\O)[C@@H](C)NCC(C)(C)CN[C@H](C)/C(C)=N/O
not listed: [4] | [7] | [9]
inactive: all other assays above

O=C(O)c1cccc(Cl)c1Cl
not listed: [3] | [7] | [9]
inactive: all other assays above

CCC(=O)O[C@]1(C(=O)SCF)[C@H](C)C[C@H]2[C@@H]3C[C@H](F)C4=CC(=O)C=C[C@]4(C)[C@@]3(F)[C@@H](O)C[C@@]21C
inactive: [1] | [2] | [4] | [8] | [5]

CCCCN1C[C@H](O)[C@@H](O)[C@H](O)[C@H]1CO
not listed: [7] | [8] | [9]
inactive: all other assays above

CC(C)C1=CC2=CC[C@@H]3[C@](C)(CCC[C@@]3(C)C(=O)O)[C@H]2CC1
inactive: [1] | [2] | [3] | [10] | [6]

CC(=O)Nc1ccc(C)c(Cl)c1
not listed: [3] | [5] | [8]
inactive: all other assays above

Cc1ccc(C)c(N)c1
not listed: [4] | [6]
inactive: all other assays above

CC(C)C(=O)OCC(C)(C)C(O)C(C)C (configuration not stated)
not listed: [4]
inactive: all other assays above

CC(C)C[C@H](NC(=O)OCC1c2ccccc2-c2ccccc21)C(=O)O
not listed: [4] | [5] | [6]
inactive: all other assays above

Cc1cn([C@@H]2O[C@H](CO)[C@@H](O)[C@@H]2F)c(=O)[nH]c1=O
inactive: [1] | [2] | [3] | [4] | [6]

CCCCNc1ccc(C(=O)OCCN(CC)CC)cc1
inactive: [1] | [2] | [4] | [8] | [10] | [5]

COc1cc(Cl)ccc1Cl
inactive: [1] | [2] | [4] | [8] | [10] | [6]

C[C@@H]1CN(c2c(F)c(N)c3c(=O)c(C(=O)O)cn(C4CC4)c3c2F)C[C@H](C)N1
not listed: [4]
inactive: all other assays above

NC/C=C/C(=O)O
inactive: [1] | [2] | [3] | [4] | [8] | [6]

O=C(C(Cl)Cl)N1CCOC12CCCCC2
not listed: [4]
inactive: all other assays above

CO[Si](C)(C)OC
inactive: [1] | [2] | [3] | [8] | [10]

CCCCCCCOC(=O)CCC
inactive: [1] | [2] | [4] | [8] | [5] | [6]

Cc1cc(S(=O)(=O)O)c(N)cc1Cl
inactive: [1] | [2] | [3] | [4] | [8] | [5]

OCC(CBr)(CBr)CBr
inactive: [1] | [2] | [4] | [8] | [10]

CCc1cc2cc(OC)c(OC)cc2c(Cc2ccccc2)n1
not listed: [3] | [6] | [7]
inactive: all other assays above

Cc1c(C(=O)NCCO)[n+](=O)c2ccccc2n1[O-]
not listed: [7] | [9] | [10]
inactive: all other assays above

CCNCCO
not listed: [4] | [6] | [10]
inactive: all other assays above

C[C@]12C(=O)OC(=O)[C@H]1[C@H]1C=C[C@@H]2C1
inactive: [1] | [2] | [8] | [10] | [5] | [6]

Cc1nc(N)nc(N)c1-c1ccc(Cl)c(Cl)c1
inactive: [1] | [2] | [4] | [9]

CN1C(=O)CC(c2ccccc2)C1=O (configuration not stated)
inactive: [1] | [3] | [7] | [8] | [9] | [10]

O=C(O[C@@H](C(=O)O)[C@@H](OC(=O)c1ccccc1)C(=O)O)c1ccccc1
inactive: [1] | [3] | [4] | [8] | [10]

Cn1cnc2c(F)c(Nc3ccc(Br)cc3Cl)c(C(=O)NOCCO)cc21
not listed: [2]
inactive: all other assays above

CC(CNC1CCCCC1)OC(=O)c1ccccc1 (configuration not stated)
inactive: [1] | [3] | [4] | [8] | [9] | [10]

CCc1nnc(NS(=O)(=O)c2ccc(N)cc2)s1
not listed: [2] | [4] | [5]
inactive: all other assays above
